Assay results published in PubChem BioAssay (NCATS).
“And” between values parts separate entries of the source, which are not always exact repeats. Identical values can stand only once. Unmarked numbers belong to inactive results. Results filed as inconclusive are left out. Where a call stands in place of a potency, no number is given. The source made the active and inactive calls. Unless noted, the call rests on the fitted dose curve; in most records, active means well fitted curve in the direction sought with a large enough effect; inconclusive means small, poorly fitted or top-dose-only effect, or another doubt; inactive means no such curve, though single readings can be large; an effect the other way counts as inactive or inconclusive.

Key:
[1] = AP1 Signaling Pathway (AID 357; active means well fitted curve in either direction with a large enough effect, not every such curve was filed as active;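 further: ME-180 reporter cells stimulated with EGF at its EC50 level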); settings: ME-180 AP-1-bla reporter, EGF-induced, beta-lactamase ratio, 5 h; at 7.69 µM (top of the series) unless noted
How it was run: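 Beta-lactamase reporter under AP-1 response element, ME-180 background. Stimulus: EC50 EGF. Compound exposure 5 h, 37 °C. Detection: CCF4, 2.5 h RT, 460/530 nm. Values: AC50 from titration.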

[2] = target: Cytochrome P450 1A2 (Homo sapiens) (UniProt P05177); assay: p450-cyp1a2 (AID 410; calls by dose curve; further: potency means the concentration at half of the fitted maximal effect)
Cytochrome P450 1A2 (Homo sapiens), sequence (P05177 whole entry, looked up): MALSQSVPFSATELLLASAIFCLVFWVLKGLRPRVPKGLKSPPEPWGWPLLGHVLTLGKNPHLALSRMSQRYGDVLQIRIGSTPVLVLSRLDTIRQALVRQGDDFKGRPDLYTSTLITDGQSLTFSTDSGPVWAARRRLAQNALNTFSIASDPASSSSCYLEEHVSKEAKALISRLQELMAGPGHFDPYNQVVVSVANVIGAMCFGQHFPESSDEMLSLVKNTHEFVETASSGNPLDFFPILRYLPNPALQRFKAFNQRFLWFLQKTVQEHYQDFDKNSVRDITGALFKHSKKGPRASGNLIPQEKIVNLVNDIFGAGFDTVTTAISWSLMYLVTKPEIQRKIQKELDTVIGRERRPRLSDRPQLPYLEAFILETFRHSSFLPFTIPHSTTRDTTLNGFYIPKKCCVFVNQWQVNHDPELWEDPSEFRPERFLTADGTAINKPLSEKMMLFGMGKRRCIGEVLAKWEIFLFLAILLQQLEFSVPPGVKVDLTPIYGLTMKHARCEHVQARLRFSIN
How it was run: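 Luminescent readout of luciferin formed from Luciferin-ME by human CYP1A2; data normalized against complete inhibition by 57 uM furafylline. Enzyme 20nM, substrate 100uM at Km, 100mM KPO4 buffer, 60 min reaction at room temperature.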

[3] = NFAT Signaling Pathway (AID 444; active means well fitted curve in either direction with a large enough effect, not every such curve was filed as active;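 further: carbachol stimulus at about its EC50 of 1 µM final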); settings: Jurkat NFAT-bla M1, carbachol, beta-lactamase ratio, 5 h; at 7.69 µM (top of the series) unless noted
How it was run: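 Read-out: CCF4 FRET ratio (460 nm/530 nm) after 1 h RT dye loading, used for %activity and AC50 from titration series. Cells: Jurkat NFAT-β-lactamase/M1 line, treated with compound plus 1 uM carbachol for 5 h, 37 °C.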

[4] = Stat Signaling Pathway (AID 446; active means well fitted curve in either direction with a large enough effect, not every such curve was filed as active;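 further: ME-180 cervical cancer cells given 40 pM IL-6 alongside compound; SIE-controlled beta-lactamase reporter measured as 460/530 nm FRET emission ratio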); settings: ME-180 SIE beta-lactamase reporter, IL-6 stimulated, 5 h; at 7.69 µM (top of the series) unless noted
How it was run: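 Screening format detects activators and inhibitors alike: ME-180 SIE-bla cells stimulated at 40 pM IL-6 for 5 hrs with compound, then dual-emission beta-lactamase read at 405 nm excitation.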

[5] = target: Glucocorticoid receptor (Homo sapiens) (UniProt P04150); assay: GR-GFP Redistribution (AID 450;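 active means compounds whose dose series gives a full or clear partial fitted curve of increased nuclear translocation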; further: potency means the concentration at half of the fitted maximal effect); settings: U2OS GR-GFP nuclear translocation, laser cytometry, 2 h
Glucocorticoid receptor (Homo sapiens), sequence (P04150 whole entry, looked up, the tested form may be a part): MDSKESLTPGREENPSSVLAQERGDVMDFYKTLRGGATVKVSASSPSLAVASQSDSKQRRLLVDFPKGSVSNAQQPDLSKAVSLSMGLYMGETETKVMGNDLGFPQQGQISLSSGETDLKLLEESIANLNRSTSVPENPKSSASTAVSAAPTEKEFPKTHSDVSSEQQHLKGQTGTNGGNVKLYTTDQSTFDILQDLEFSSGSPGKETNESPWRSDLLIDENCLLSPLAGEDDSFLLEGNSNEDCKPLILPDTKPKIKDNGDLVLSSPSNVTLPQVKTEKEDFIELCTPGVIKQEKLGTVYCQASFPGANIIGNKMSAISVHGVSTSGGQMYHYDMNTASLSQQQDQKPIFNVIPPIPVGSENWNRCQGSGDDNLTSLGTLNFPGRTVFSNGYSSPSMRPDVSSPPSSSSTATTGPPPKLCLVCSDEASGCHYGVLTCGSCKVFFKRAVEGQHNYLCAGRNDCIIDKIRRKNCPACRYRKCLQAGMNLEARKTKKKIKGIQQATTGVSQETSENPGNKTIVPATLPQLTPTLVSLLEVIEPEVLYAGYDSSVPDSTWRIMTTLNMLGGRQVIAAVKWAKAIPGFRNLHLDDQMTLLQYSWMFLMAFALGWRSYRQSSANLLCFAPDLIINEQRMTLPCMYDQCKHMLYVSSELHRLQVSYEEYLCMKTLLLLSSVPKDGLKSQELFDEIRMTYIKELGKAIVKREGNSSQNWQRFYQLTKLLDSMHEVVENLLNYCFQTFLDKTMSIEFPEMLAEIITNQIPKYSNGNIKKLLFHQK

[6] = target: Glucocorticoid receptor (Homo sapiens) (UniProt P04150); assay: GR-EFC Redistribution (AID 451; calls by dose curve; further: potency means the concentration at half of the fitted maximal effect); settings: CHO-K1 GR-EFC translocation, beta-gal luminescence, 2 h
How it was run: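 Translocation of GR-ED fusion to nuclear EA restores b-gal, read by luminescence after 1 h room-temperature detection. Engineered CHO-K1 biosensor cells, 1,000/well, exposed 2 h at 37 C to titrations up to 46 uM final.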

[7] = target: 3',5'-cyclic-AMP phosphodiesterase 4B (Homo sapiens) (UniProt Q07343); assay: qHTS Assay for Inhibitors of PDE-IV (AID 607; active means well fitted activation curve with a large enough effect in the main read-out, with a control signal flat, not every such curve was filed as active)
3',5'-cyclic-AMP phosphodiesterase 4B (Homo sapiens), sequence (Q07343 whole entry, looked up): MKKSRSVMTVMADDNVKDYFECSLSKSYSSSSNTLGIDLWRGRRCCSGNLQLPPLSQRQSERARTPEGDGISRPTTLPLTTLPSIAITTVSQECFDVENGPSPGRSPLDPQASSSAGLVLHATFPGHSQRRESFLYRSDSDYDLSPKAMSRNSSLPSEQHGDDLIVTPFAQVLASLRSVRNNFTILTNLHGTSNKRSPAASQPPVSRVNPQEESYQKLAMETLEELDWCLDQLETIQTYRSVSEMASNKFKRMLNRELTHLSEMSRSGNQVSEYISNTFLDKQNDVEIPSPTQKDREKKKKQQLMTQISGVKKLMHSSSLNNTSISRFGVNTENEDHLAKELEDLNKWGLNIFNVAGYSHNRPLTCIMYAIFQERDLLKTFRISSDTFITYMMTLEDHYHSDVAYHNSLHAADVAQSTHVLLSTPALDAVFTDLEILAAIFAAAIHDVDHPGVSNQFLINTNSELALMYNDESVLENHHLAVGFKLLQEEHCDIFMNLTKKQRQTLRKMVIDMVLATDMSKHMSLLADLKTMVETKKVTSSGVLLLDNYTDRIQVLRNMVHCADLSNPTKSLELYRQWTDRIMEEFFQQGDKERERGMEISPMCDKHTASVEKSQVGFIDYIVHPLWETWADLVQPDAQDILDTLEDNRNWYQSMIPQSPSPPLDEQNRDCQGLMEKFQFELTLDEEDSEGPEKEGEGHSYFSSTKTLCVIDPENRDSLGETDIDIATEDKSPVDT
How it was run: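 The readout is membrane depolarisation from a cAMP-sensing CNG channel, detected with a potential dye at ex 535/em 590. Cells were HEK293-derived (endogenous PDE-IV) at 1000 cells/well, titrated up to 22.9 uM final.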

[8] = target: Guanine nucleotide-binding protein G(i) subunit alpha-1 (Homo sapiens) (UniProt P63096); assay: qHTS Assay for Inhibitors of RGS12 GoLoco Motif Activity (Green Fluorophore) (AID 879);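 further: negative values mean loss of peptide binding seen as reduced polarization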
Guanine nucleotide-binding protein G(i) subunit alpha-1 (Homo sapiens), sequence (P63096 whole entry, looked up): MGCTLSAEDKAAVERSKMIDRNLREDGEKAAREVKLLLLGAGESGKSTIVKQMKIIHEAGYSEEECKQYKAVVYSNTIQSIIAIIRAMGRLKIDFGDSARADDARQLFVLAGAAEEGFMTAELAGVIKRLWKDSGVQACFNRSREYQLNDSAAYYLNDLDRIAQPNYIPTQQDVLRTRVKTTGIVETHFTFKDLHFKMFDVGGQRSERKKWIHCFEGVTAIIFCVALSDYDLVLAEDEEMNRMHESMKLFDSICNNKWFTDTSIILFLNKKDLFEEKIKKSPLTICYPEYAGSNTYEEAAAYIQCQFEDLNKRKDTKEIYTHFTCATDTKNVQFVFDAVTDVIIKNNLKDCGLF
How it was run: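 Fluorescence polarization assay: 50 nM Gαi1 with 10 nM FITC-labeled RGS12 GoLoco peptide in 10 mM Tris pH 7.5, 150 mM NaCl, 0.1 mM GDP, 0.05% NP40, 10 min at room temperature with compound.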

[9] = target: Cytochrome P450 3A4 (Homo sapiens) (UniProt P08684); assay: qHTS Assay for Activators of Cytochrome P450 3A4 (AID 885); further: nearly all actives have a fitted effect of over 65% in size
Cytochrome P450 3A4 (Homo sapiens), sequence (P08684 whole entry, looked up): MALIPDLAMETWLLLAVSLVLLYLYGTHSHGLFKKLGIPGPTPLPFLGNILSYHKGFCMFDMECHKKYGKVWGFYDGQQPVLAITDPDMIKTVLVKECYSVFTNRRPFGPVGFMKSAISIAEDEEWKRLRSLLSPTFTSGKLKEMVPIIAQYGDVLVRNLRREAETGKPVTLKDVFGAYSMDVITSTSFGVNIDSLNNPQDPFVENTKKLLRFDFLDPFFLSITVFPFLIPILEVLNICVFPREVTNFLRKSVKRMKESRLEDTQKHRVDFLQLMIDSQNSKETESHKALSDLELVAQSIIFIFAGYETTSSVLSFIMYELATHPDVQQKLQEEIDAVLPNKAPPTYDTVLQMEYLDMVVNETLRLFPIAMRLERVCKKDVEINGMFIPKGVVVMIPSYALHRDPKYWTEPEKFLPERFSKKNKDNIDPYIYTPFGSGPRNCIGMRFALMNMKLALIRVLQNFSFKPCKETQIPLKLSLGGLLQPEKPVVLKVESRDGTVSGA
How it was run: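 Steps: enzyme/substrate mix dispensed; compound added, 10 min RT; NADPH regeneration solution added, 60 min RT; luciferin detection buffer stops reaction; 20 min later luminescence measured.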

[10] = qHTS Assay for Identification of Small Molecule Agonists for Thrombopoietin (TPO) Signaling Pathway (AID 917)
How it was run: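 Reporter: GpIIb promoter–luciferase in murine Ba/F3 expressing human TPO receptor. Pre-starved of IL-3 overnight; compounds with 26 pM TPO, 24 hrs, 37 C/5% CO2; luminescence read.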

[11] = target: Muscarinic acetylcholine receptor M1 (Rattus norvegicus) (UniProt P08482); assay: qHTS Assay for Antagonists of Acetylcholine Muscarinic M1 Receptor: Measurement of IP-One Response (AID 944); further: nearly all actives have a fitted effect of over 75% in size
Muscarinic acetylcholine receptor M1 (Rattus norvegicus), sequence (P08482 whole entry, looked up): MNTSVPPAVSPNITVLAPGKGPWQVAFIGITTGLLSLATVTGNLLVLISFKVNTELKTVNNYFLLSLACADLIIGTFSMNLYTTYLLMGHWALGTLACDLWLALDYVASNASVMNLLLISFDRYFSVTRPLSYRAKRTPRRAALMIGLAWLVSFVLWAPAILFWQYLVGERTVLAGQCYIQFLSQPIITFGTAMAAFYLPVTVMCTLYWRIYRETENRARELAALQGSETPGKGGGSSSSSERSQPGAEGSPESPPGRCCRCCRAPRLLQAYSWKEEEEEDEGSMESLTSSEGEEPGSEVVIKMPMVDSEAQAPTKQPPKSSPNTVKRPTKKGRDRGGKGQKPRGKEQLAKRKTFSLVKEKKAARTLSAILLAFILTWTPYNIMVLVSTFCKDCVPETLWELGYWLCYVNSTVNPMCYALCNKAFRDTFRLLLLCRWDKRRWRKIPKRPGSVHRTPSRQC
How it was run: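 M1-CHO (rat), 2000 cells/well, overnight recovery; cpd 10 min; carbachol EC80 (200 nM), 30 min, HEPES buffer + 50 mM LiCl pH 7.4; IP-One HTRF, Ex 337, Em 620/665 nm.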

[12] = target: Pyruvate kinase (Leishmania mexicana) (UniProt Q27686); assay: qHTS Validation Assay for Inhibitors of Leishmania Mexicana Pyruvate Kinase (AID 945)
Pyruvate kinase (Leishmania mexicana), sequence (Q27686 2-499 E452W): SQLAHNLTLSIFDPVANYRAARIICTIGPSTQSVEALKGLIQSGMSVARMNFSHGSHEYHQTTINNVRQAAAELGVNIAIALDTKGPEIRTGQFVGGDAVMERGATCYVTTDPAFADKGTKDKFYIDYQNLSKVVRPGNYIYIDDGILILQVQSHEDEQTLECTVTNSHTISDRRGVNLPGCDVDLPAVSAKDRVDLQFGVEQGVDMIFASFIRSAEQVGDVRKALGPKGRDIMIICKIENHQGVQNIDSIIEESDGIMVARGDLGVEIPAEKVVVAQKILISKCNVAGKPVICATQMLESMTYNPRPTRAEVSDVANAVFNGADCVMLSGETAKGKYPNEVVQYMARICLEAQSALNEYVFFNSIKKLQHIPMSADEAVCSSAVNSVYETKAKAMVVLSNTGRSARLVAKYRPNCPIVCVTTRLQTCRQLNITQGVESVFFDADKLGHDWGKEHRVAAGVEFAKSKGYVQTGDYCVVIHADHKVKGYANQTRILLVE
How it was run: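 Luminescent ATP detection (PKLight) after a 1 h room-temperature reaction of 0.2 nM LmPYK E451W mutant with 0.5 mM PEP and 0.1 mM ADP at pH 7.2. Activity is normalized to DMSO-only control wells.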

[13] = target: Pyruvate kinase PKM (Homo sapiens) (UniProt P14618); assay: qHTS Assay for Activators of Human Muscle Pyruvate Kinase (AID 954; active means well fitted curve in the direction sought with a large enough effect, not every such curve was filed as active)
Pyruvate kinase PKM (Homo sapiens), sequence (P14618 whole entry, looked up): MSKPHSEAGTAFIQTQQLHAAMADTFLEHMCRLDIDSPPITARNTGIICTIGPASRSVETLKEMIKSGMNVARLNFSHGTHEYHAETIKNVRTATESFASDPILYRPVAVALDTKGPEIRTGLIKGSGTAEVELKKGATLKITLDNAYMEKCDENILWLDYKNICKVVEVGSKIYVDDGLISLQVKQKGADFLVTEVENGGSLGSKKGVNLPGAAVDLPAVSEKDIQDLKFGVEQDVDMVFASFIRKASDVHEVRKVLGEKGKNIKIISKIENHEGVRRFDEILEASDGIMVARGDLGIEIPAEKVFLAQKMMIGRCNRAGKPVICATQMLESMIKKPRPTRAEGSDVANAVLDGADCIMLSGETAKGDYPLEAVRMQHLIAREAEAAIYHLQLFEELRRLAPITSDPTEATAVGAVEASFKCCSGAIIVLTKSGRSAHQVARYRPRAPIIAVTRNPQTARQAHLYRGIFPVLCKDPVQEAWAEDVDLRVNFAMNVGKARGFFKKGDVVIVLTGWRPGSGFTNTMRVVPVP
How it was run: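 Reaction: 0.1 nM purified PKM2 with 0.5 mM phosphoenolpyruvate and 0.1 mM ADP, room temperature, 1 h. Readout: luciferase-based ATP luminescence after stop reagent. Activators judged against a 0.3 nM enzyme column.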

[14] = target: Alpha-galactosidase A (Homo sapiens) (UniProt P06280); assay: Counterscreen for Glucocerebrosidase Inhibitors: qHTS Assay for Human alpha-Galactosidase at pH 4.5 (AID 992)
Alpha-galactosidase A (Homo sapiens), sequence (P06280 whole entry, looked up): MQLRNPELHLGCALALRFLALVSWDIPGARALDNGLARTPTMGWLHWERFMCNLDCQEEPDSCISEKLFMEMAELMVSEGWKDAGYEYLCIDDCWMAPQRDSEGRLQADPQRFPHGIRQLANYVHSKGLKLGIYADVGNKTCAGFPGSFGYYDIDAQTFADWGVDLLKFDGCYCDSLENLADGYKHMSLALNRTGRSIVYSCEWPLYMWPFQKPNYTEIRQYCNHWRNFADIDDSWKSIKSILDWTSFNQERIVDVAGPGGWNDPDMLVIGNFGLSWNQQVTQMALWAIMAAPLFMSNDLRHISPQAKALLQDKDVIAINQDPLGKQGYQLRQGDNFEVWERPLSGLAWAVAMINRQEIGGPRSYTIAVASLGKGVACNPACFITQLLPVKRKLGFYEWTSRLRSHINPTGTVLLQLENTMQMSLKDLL
How it was run: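 Concentration-response curves (0.7 nM to 77 uM final) were modeled with the Hill equation to give AC50. Reactions: 2 nM enzyme, 80 uM fluorogenic alpha-galactoside, pH 4.5 citric acid buffer, 20 min, room temperature.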

[15] = target: alpha-glucosidase (Oryza sativa, rice) (UniProt Q653V4); assay: Counterscreen for Glucocerebrosidase Inhibitors: qHTS Assay for Rice alpha-Glucosidase at pH 5.0 (AID 997)
How it was run: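 Rice alpha-glucosidase (4 nM final) with 400 uM 4-methylumbelliferyl-alpha-D-glucopyranoside in citrate buffer pH 5.0, 20 min at room temperature, stopped at pH 10; fluorescence 365/440 nm, compounds 0.7 nM–77 uM, AC50 from Hill fits.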

[16] = target: Mitogen-activated protein kinase 10 (Mus musculus) (UniProt Q61831); assay: JNK3 AlphaScreen Assay (AID 530; active means well fitted curve in either direction with a large enough effect, not every such curve was filed as active;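 further: kinase came from lysate of stimulated human HepG2 cells; signal reports phosphorylation of biotinylated GST-cJun 1-79 at Ser73 with 10 µM ATP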)
How it was run: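 Compound titrations were preincubated 15 minutes at room temperature with substrate, antibody and pre-activated JNK3-containing HepG2 lysate. Reactions were started with 10 uM ATP and stopped with EDTA-containing bead buffer for AlphaScreen detection.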

[17] = target: Muscarinic acetylcholine receptor M1 (Rattus norvegicus) (UniProt P08482); assay: qHTS Assay for Antagonists of Acetylcholine Muscarinic M1 Receptor: Kinetic Measurement of Intracellular Calcium Response (AID 943); further: nearly all actives have a fitted effect of over 75% in size; further: potency means the concentration at half of the fitted maximal effect;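 on activity change, negative = inhibition: Fluo-4 calcium signal as peak divided by basal fluorescence over 4 min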
How it was run: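 Rat M1-CHO cells, 2000/well, overnight → Fluo-4 no-wash dye with probenecid, 1 h 37C → compound 10 min, room temp → basal read 6 s → carbachol EC80 (100 nM) → 4 min kinetic read; peak/basal.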

[18] = qHTS Assay for Identification of Small Molecule Antagonists for NFkB Signaling Pathway (AID 895; active means well fitted inhibition curve with a large enough effect in the signal ratio, with a control signal flat, not every such curve was filed as active; the % refers to the signal ratio)
How it was run: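 Beta-lactamase reporter read-out (460 and 530 nm emission ratio, 405 nm excitation, 2 hrs substrate loading RT) after 5 hr stimulation with 10 pM TNF alpha in compound-treated NFkB-bla ME-180 cells in low-serum medium.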

[19] = target: Cytochrome P450 2D6 (Homo sapiens) (UniProt P10635); assay: qHTS Assay for Inhibitors and Substrates of Cytochrome P450 2D6 (AID 891);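 further: luciferin methyl ether substrate demethylated by CYP2D6 with NADPH regeneration; nearly all actives have a fitted effect of over 60% in size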
How it was run: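 Human CYP2D6 (5 nM) with 30 uM Luciferin-ME EGE (at Km) in 100 mM KPO4, compound preincubated 10 min, then NADPH regeneration system for 60 min at room temperature. Luciferin read by luminescence; normalized to 1.43 uM quinidine.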

Row | SMILES | activity change, negative = inhibition [1] | Potency [2] | activity change, negative = inhibition [3] | activity, negative = inhibition [4] | Potency [5] [µM] | Potency [6] [µM] | outcome [7] | outcome [8] | Potency [9] | outcome [10] | Potency [11] | outcome [12] | outcome [13] | outcome [14] | outcome [15] | Potency [16] | Potency [17] | Potency [18] | activity change, negative = inhibition [16] | Potency [19]
1 | C[C@@H]1Cc2cc3c(cc2C(c2ccc(N)cc2)=NN1)OCO3 | -10.9% [at 38 µM] | 5.01 µM (active) | -10.6% [at 38 µM] | 13.7% [at 38 µM] | > 46 | > 46 | inactive | inactive | inactive | inactive | inactive | inactive | inactive | inactive | inactive | – | – | – | – | –
2 | O=C(O)[C@H]1[C@H](C(=O)O)[C@H]2CC[C@@H]1O2 | -9.16% [at 38 µM] | inactive | -8.52% [at 38 µM] | -14.7% [at 38 µM] | > 46 | > 46 | – | inactive | – | – | inactive | inactive | inactive | inactive | inactive | inactive | inactive | – | – | –
3 | COc1cc(C[C@H](C)N)c(OC)cc1I | 8.22% [at 38 µM] and 4.79% [at 38 µM] | 6.31 µM (active) and 12.6 µM (active) | -22.6% [at 38 µM] and -16.3% [at 38 µM] | -6.07% [at 38 µM] | > 46 | > 46 | inactive | inactive | inactive | inactive | – | inactive | inactive | inactive | inactive | inactive | 0.891 µM (active) | – | – | –
4 | Oc1ccc2c3c1O[C@@H]1c4[nH]c5c(c4C[C@@]4(O)[C@@H](C2)N(CC2CC2)CC[C@]314)C[C@]1(O)[C@@H]2Cc3ccc(O)c4c3[C@@]1(CCN2CC1CC1)[C@H]5O4 | -1.65% [at 38 µM] | inactive | -8.04% [at 38 µM] | -12.2% [at 38 µM] | > 46 | > 46 | inactive | inactive | inactive | inactive | – | inactive | inactive | inactive | inactive | – | inactive | inactive | – | –
5 | COc1cc([C@@H](O)CN)ccc1O | -3.13% [at 38 µM] | inactive | 6.77% [at 38 µM] | 3.87% [at 38 µM] | > 46 | > 46 | inactive | inactive | – | inactive | inactive | inactive | inactive | inactive | inactive | inactive | – | – | – | –
6 | C[C@@]12CC[C@H]3[C@@H](CCC4=C(O)C(=O)CC[C@]43C)[C@H]1CCC2=O | 4.24% [at 38 µM] | inactive | -1.14% [at 38 µM] | 14.9% [at 38 µM] | > 46 | > 46 | inactive | inactive | – | – | inactive | inactive | inactive | inactive | inactive | inactive | – | inactive | – | –
7 | O=C(O)[C@H]1CCN1 | -3.07% [at 38 µM] | inactive | 0.684% [at 38 µM] | 3.4% [at 38 µM] | > 46 | > 46 | inactive | inactive | – | inactive | inactive | inactive | inactive | inactive | inactive | – | inactive | inactive | – | –
8 | COc1ccc2c(c1O)-c1cccc3c1[C@H](C2)N(C)CC3 | -2.14% [at 38 µM] | 3.98 µM (active) | -9.88% [at 38 µM] | 28.1% [at 38 µM] | > 46 | – | inactive | inactive | inactive | inactive | inactive | inactive | inactive | inactive | inactive | inactive | – | inactive | – | –
9 | O=C(Nc1cc[c]([Sb](=[O])([OH])[OH])cc1)c1ccccc1 | -1.71% | 5.01 µM (active) | 23.1% | -1.59% | > 46 | > 9.22 | inactive | – | – | – | – | – | – | – | – | – | – | – | -0.0598% [at 11.4 µM] | inactive
10 | CC(C)C[C@H](NP(=O)(O)O[C@@H]1O[C@@H](C)[C@@H](O)[C@@H](O)[C@H]1O)C(=O)N[C@@H](Cc1c[nH]c2ccccc12)C(=O)O | 5.95% [at 38 µM] | inactive | 9.26% [at 38 µM] | 14.9% [at 38 µM] | > 46 | > 46 | inactive | inactive | – | inactive | inactive | inactive | inactive | inactive | inactive | inactive | inactive | inactive | – | –
